This passage reports growth results from PubChem BioAssay (NCI).

Test systems include NCI-H23 lung; NCI-H226 lung; NCI-H322M lung; HOP-62 NSCLC; NCI-H460 lung; HOP-92 NSCLC; NCI-H522 lung; A549/ATCC NSCLC; 786-0 renal; COLO 205 colon.
Holding throughout (test): NCI-60 one-dose screen, 48 h (100 = growth as untreated, 0 = no growth, -100 = all killed)
What all share (conditions): 10 µM unless noted

Compounds without any hit were thinned out: in the full panel of roughly 83,000, 20% have a hit.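 Activity criterion: percent growth below 10, measured after cells in 96-well plates were exposed to a single compound concentration for 48 hours.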 Unmarked numbers belong to inactive results. The source made the active and inactive calls.

Regarding `CC1C2CCC(C2)C1COCCOCCO` (stereo not given), the growth with NCI-H23 lung was 107%; with NCI-H226 lung it was 104%; with NCI-H322M lung it was 109%; in the assay with HOP-62 NSCLC, 108%; in the assay with NCI-H460 lung it was 112%; in the assay with HOP-92 NSCLC, 105%. The growth with NCI-H522 lung was 96%; in the assay with A549/ATCC NSCLC it was 92%; in the assay with 786-0 renal, 104%; in the assay with COLO 205 colon, 121%.

As for `Cc1ccc(-c2nc3ccccc3c(=O)n2/N=C/c2cccc3ccccc23)cc1`, the growth in the assay with NCI-H23 lung was 77.6%; in the assay on NCI-H226 lung, 79.2%; with NCI-H322M lung, 54.7%; in the assay with HOP-62 NSCLC it was 83.1%; with NCI-H460 lung, 69.1%; in the assay with HOP-92 NSCLC it was 74.2%. Further, the growth was 53.4% in the assay on NCI-H522 lung, 80.1% in the assay on A549/ATCC NSCLC, 87.3% in the assay on 786-0 renal and 73.8% in the assay on COLO 205 colon.

As to `NS(=O)(=O)c1ccc(N2N=C(c3ccc(Br)cc3)CC2c2cn(-c3ccccc3)nc2-c2ccc(Cl)cc2)cc1` (stereo not given), the growth in the assay with NCI-H23 lung was 88.3%; in the assay on NCI-H226 lung, 103%; in the assay on NCI-H322M lung, 92.5%; in the assay with HOP-62 NSCLC it was 98.2%; in the assay on NCI-H460 lung, 81.6%; in the assay with HOP-92 NSCLC, 157%. The growth in the assay on NCI-H522 lung is 89.9%; in the assay with A549/ATCC NSCLC it was 76.8%; in the assay on 786-0 renal, 97.9%; in the assay with COLO 205 colon it was 86.3%.

For the compound `O=C(/C=C/c1cc([N+](=O)[O-])ccc1Cl)c1ccccc1`, the growth in the assay on NCI-H23 lung is 87.6%; with NCI-H226 lung, 86.5%; with NCI-H322M lung it was 88.1%; with HOP-62 NSCLC, 103%; in the assay on NCI-H460 lung it was 97.6%; in the assay on HOP-92 NSCLC, 73.7%. Moreover, the growth with NCI-H522 lung was 82.9%; in the assay with A549/ATCC NSCLC, 91.5%; in the assay with 786-0 renal, 78.4%; with COLO 205 colon, 109%.

`Nc1n[nH]c2ccc([C@@H]3Nc4c(F)cc5[nH]ncc5c4[C@H]4C5CCC(C5)[C@@H]34)cc12` (stereo not given in full): the growth was 37.8% in the assay with NCI-H23 lung; 18.4% with NCI-H226 lung; 33.8% in the assay with NCI-H322M lung; 37.8% in the assay with HOP-62 NSCLC; 4.8% (active) in the assay with NCI-H460 lung; 30.5% in the assay on HOP-92 NSCLC. The growth was 6.67% (active) in the assay with NCI-H522 lung, 17.1% with A549/ATCC NSCLC, 40.4% with 786-0 renal and -0.831% (active) in the assay with COLO 205 colon.

For the compound `COc1cc2nccc(Oc3ccc(NC(=O)C4(C(=O)Nc5ccc(F)cc5)CC4)cc3)c2cc1OC(=O)c1ccc(N)cc1`, the growth with NCI-H23 lung was 37.8%; in the assay on NCI-H226 lung, 55.7%; in the assay with NCI-H322M lung, 43%; with HOP-62 NSCLC it was 11.7%; with NCI-H460 lung, 24.7%; in the assay with HOP-92 NSCLC it was -13.3% (active). In addition, the growth is 21.4% in the assay on NCI-H522 lung, 33.6% with A549/ATCC NSCLC, -17.4% (active) in the assay on 786-0 renal and -36.5% (active) in the assay on COLO 205 colon.

As to `c1ccc(C2=Nc3ccccc3SC2)cc1`, the growth in the assay on NCI-H23 lung was 93.5%; in the assay on NCI-H226 lung, 108%; in the assay with NCI-H322M lung, 98.2%; in the assay on HOP-62 NSCLC, 113%; with NCI-H460 lung, 99.3%; in the assay on HOP-92 NSCLC, 62.1%. For the same compound, the growth is 99.6% in the assay with NCI-H522 lung, 96.5% with A549/ATCC NSCLC, 117% with 786-0 renal and 114% in the assay on COLO 205 colon.

As for `CC(=O)c1nn(-c2ccccc2)/c(=N\N=C\c2coc3ccc(F)cc3c2=O)s1`, the growth is 96.8% in the assay on NCI-H23 lung; 86% in the assay on NCI-H226 lung; 104% in the assay on NCI-H322M lung; 85.6% with HOP-62 NSCLC; 102% in the assay with NCI-H460 lung; 90.6% with HOP-92 NSCLC. For the same compound, the growth was 101% with NCI-H522 lung, 109% in the assay on A549/ATCC NSCLC, 110% in the assay with 786-0 renal and 111% in the assay with COLO 205 colon.

As for `COc1ccc(CCN2COc3c([C@@H](C)CCC=C(C)C)ccc(C)c3C2)cc1OC`, the growth is 39.1% in the assay on NCI-H23 lung; 82.3% in the assay with NCI-H226 lung; 88.2% in the assay on NCI-H322M lung; 73.4% with HOP-62 NSCLC; 34.5% in the assay with NCI-H460 lung; -1.29% (active) in the assay with HOP-92 NSCLC. The growth with NCI-H522 lung was 64.7%; in the assay with A549/ATCC NSCLC, 74.3%; in the assay on 786-0 renal, 52.4%; in the assay with COLO 205 colon, -92.9% (active).

In the case of `CC(=O)OC1Oc2cc(C)c(C)cc2-c2oc(=O)c(-c3cc4ccccc4oc3=O)cc21` (stereo not given), the growth was 85.6% in the assay with NCI-H23 lung; 124% in the assay with NCI-H226 lung; 126% in the assay on NCI-H322M lung; 109% with HOP-62 NSCLC; 108% in the assay on NCI-H460 lung; 88.3% in the assay with HOP-92 NSCLC. Besides, the growth in the assay on NCI-H522 lung is 82.9%; in the assay on A549/ATCC NSCLC it was 113%; with 786-0 renal, 79.7%; in the assay with COLO 205 colon, 121%.

Turning to `CN(C)CCOc1nc2c3ccncc3cc(-c3cccc(Cl)c3)c2c2cnccc12`, the growth with NCI-H23 lung was 29.7%; in the assay on NCI-H226 lung, 35%; in the assay on NCI-H322M lung, 44.1%; in the assay on HOP-62 NSCLC it was 43.5%; in the assay on NCI-H460 lung it was 10.5%; in the assay with HOP-92 NSCLC, 56.2%. Also, the growth was 31.9% in the assay with NCI-H522 lung, 16.4% in the assay with A549/ATCC NSCLC, 33.4% with 786-0 renal and 13.8% in the assay with COLO 205 colon.

`FC(F)(F)C1=NNC(c2ccc3ccccc3c2)=NN1`: the growth was 94.2% in the assay on NCI-H23 lung; 87.4% in the assay on NCI-H226 lung; 103% in the assay with NCI-H322M lung; 106% in the assay on HOP-62 NSCLC; 101% in the assay with NCI-H460 lung; 95.6% in the assay on HOP-92 NSCLC. Besides, the growth is 97.2% in the assay with NCI-H522 lung, 102% with A549/ATCC NSCLC, 107% in the assay with 786-0 renal and 105% in the assay with COLO 205 colon.

As to `O=C1/C(=C\c2cccn2C(=O)c2ccccc2)c2ccccc2N1c1c(Cl)cccc1Cl`, the growth is 75.3% with NCI-H23 lung; 70.1% in the assay with NCI-H226 lung; 93.7% with NCI-H322M lung; 99.3% in the assay with HOP-62 NSCLC; 94.8% with NCI-H460 lung; 81.5% in the assay on HOP-92 NSCLC. In addition, the growth in the assay with NCI-H522 lung was 70.5%; in the assay with A549/ATCC NSCLC, 77.3%; in the assay on 786-0 renal, 94%; in the assay on COLO 205 colon, 98%.
